Where a name gives a salt, the structure may show the parent alone. ± gives the standard deviation of the averaged measurements.
System: Molm13
Test: cell viability relative to DMSO control (bortezomib = 0%); higher = less growth inhibition
Settings: 10 nM; 72 h
Method in brief: (§1)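 Cell viability was assessed by CellTiter-Glo luminescence. Acute myeloid leukemia cells were seeded at 1000 cells per well in 50 µL on a 384-well library of 679 compounds at a single 10 nM dose for 72 h. Per-plate linear regression set DMSO-treated cells at 100% and positive-control-treated cells at 0%.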

Structure (SMILES) | cell viability [%]
Fc1ccc2[nH]ccc2c1-c1nc(N2CCOCC2)c2sc(CN3CCN(CC4CC4)CC3)cc2n1 | 111 ± 13
COc1cc2ncnc(Nc3ccc(Cl)cc3F)c2cc1OC | 108 ± 8.2
Cc1cc(Nc2ncnc3ccc(NC4=NC(C)(C)CO4)cc23)ccc1Oc1ccn2ncnc2c1 [Irbinitinib(ARRY-380; ONT-380)] | 103 ± 17
COc1cc2nccc(Oc3ccc(NC(=O)NC4CC4)c(Cl)c3)c2cc1C(N)=O [Lenvatinib (E7080)] | 112 ± 6.8
N#Cc1c(O)c2c(-c3ccc(-c4ccccc4O)cc3)csc2[nH]c1=O | 111 ± 27

System: Mv4-11
Test: as above
Settings: 10 nM; 72 h
Method in brief: as §1

Structure (SMILES) | cell viability [%]
CC1(C)CN(C(=O)c2ccc(-c3cccc4nc(NC(=O)C5CC5)nn34)cc2)C1 [Solcitinib] | 114 ± 3.3
COc1ccc(C(=C2C(=O)Nc3ccccc32)c2ccc(OC)cc2)cc1 | 103 ± 5
Cc1c(NC(=O)c2ccc(C(C)(C)C)cc2)cccc1-c1cn(C)c(=O)c(Nc2ccc(C(=O)N3CCOCC3)cc2)n1 | 115 ± 8.8
COc1cc(Nc2nc3ccccc3nc2NS(=O)(=O)c2ccc(NC(=O)c3ccc(C)c(OC)c3)cc2)cc(OC)c1 | 116.8 ± 0.41
NCCNS(=O)(=O)c1cccc2cnccc12 [H-9 (hydrochloride)] | 111 ± 4.7
Cc1nc(Nc2ncc(C(=O)Nc3c(C)cccc3Cl)s2)cc(N2CCN(CCO)CC2)n1 [Dasatinib] | 114 ± 2.2
O=S(=O)(NCCNC/C=C/c1ccc(Br)cc1)c1cccc2cnccc12 [H-89 (hydrochloride)] | 109 ± 5.8
COc1cc2c(Oc3ccc(NC(=O)C4(C(=O)Nc5ccc(F)cc5)CC4)cc3F)ccnc2cc1OCCCN1CCOCC1 | 15.8 ± 33
CCN(CC)CCNC(=O)c1c(C)[nH]c(/C=C2\C(=O)Nc3ccc(F)cc32)c1C [Sunitinib (malate)] | 63.4 ± 1.2
CCCCCCCCCCCCC/C=C/[C@@H](O)[C@H](CO)N(C)C [N,N-Dimethylsphingosine] | 115 ± 6.7
FC(F)c1nc2ccccc2n1-c1nc(N2CCOCC2)nc(N2CCOCC2)n1 | 122 ± 12
COC(=O)[C@]12CCC(C)(C)C[C@H]1[C@H]1C(=O)C=C3[C@@]4(C)C=C(C#N)C(=O)C(C)(C)[C@@H]4CC[C@@]3(C)[C@]1(C)CC2 [Bardoxolone Methyl] | 104 ± 1.1
Nc1nc(OCC2CCCCC2)c2[nH]cnc2n1 | 105.62 ± 0.08
CNC(=O)Nc1cc(Oc2cncc(C)c2)c(-c2ccc(OCC(C)(C)O)nc2)cn1 | 101 ± 6.8
CS(=O)(=O)N1CCc2c(-c3cnc(N)nc3)nc(N3CCOCC3)nc21 | 126 ± 9.7
C=CC(=O)N1CCC(Oc2cc3c(Nc4ccc(Cl)c(Cl)c4F)ncnc3cc2OC)CC1 [Poziotinib (HM781-36B)] | 113 ± 10
CC(C)c1ccc2c(c1)CC[C@@H]1[C@@](C)(CN)CCC[C@@]21C [Leelamine (hydrochloride)] | 96.46 ± 0.32
CC[C@H](Nc1ncnc2[nH]cnc12)c1nc2cccc(F)c2c(=O)n1-c1ccccc1 [CAL-101 (Idelalisib, GS-1101)] | 105 ± 6.2
O=c1cc(-c2ccccc2)oc2c(O)c(O)ccc12 [7,8-Dihydroxyflavone] | 104 ± 4
N#CCNC(=O)c1ccc(-c2ccnc(Nc3ccc(N4CCOCC4)cc3)n2)cc1 [Momelotinib (CYT387)] | 110 ± 16

Structure (SMILES) | cell viability [%]
NCCCNc1ccc(Nc2nccc(Nc3cc(C4CC4)[nH]n3)n2)cc1 | 110 ± 7.2
CNC(=O)c1ccccc1Sc1ccc2c(/C=C/c3ccccn3)n[nH]c2c1 [Axitinib] | 118 ± 10
COc1ccc(S(=O)(=O)N(CCO)c2ccccc2CN(C)C/C=C/c2ccc(Cl)cc2)cc1 [KN-93 Phosphate] | 101 ± 5.2
COc1cc(Nc2c(C#N)cnc3cc(OCCCN4CCN(C)CC4)c(OC)cc23)c(Cl)cc1Cl [Bosutinib] | 90.8 ± 17
c1cc(-c2cnn3cc(-c4ccc(N5CCNCC5)cc4)cnc23)c2cccnc2c1 | 103 ± 1.1
NC[C@@](O)(c1ccc(Cl)cc1)c1ccc(-c2cn[nH]c2)cc1 | 123 ± 20
COc1cc2ncnc(Nc3ccc(F)c(Cl)c3)c2cc1NC(=O)/C=C/CN1CCCCC1 | 108 ± 1.3
CC[C@H](CO)Nc1nc(NCc2ccccc2)c2ncn(C(C)C)c2n1 [(R)-Roscovitine] | 103 ± 15
Cn1cnc(N)c2ncnc1-2 [3-Methyladenine] | 111.9 ± 1.1
Cc1ncc(CCCN(C)C)cc1Nc1ncc2c(n1)-c1ccc(C(F)(F)F)cc1NC(=S)C2 | 108 ± 7.1
CCS(=O)(=O)N1CC(CC#N)(n2cc(-c3ncnc4[nH]ccc34)cn2)C1 [Baricitinib†(Phosphate)] | 115 ± 5.4
Cc1ccc(NC(=O)c2ccc(CN3CCN(C)CC3)cc2)cc1Nc1nccc(-c2cccnc2)n1 [Imatinib (STI571)] | 97.2 ± 9.2
COc1cc2ncnc(Oc3cccc(NC(=O)Nc4cc(C(C)(C)C(F)(F)F)on4)c3)c2cc1OC | 113 ± 17
N[C@@H]1CCCN(c2c(/C=C3\SC(=O)NC3=O)cccc2-c2ccccc2)C1 | 125 ± 9.2
O=C1NC(=O)C(c2cnc3ccccn23)=C1c1cn2c3c(cc(F)cc13)CN(C(=O)N1CCCCC1)CC2 | 89.9 ± 4.6
Fc1ccc2[nH]ccc2c1-c1nc(N2CCOCC2)c2sc(CN3CCN(CC4CC4)CC3)cc2n1 | 119 ± 7.6
COc1cc2ncnc(Nc3ccc(Cl)cc3F)c2cc1OC | 102 ± 6.2
Cc1cc(Nc2ncnc3ccc(NC4=NC(C)(C)CO4)cc23)ccc1Oc1ccn2ncnc2c1 [Irbinitinib(ARRY-380; ONT-380)] | 112 ± 8.3
COc1cc2nccc(Oc3ccc(NC(=O)NC4CC4)c(Cl)c3)c2cc1C(N)=O [Lenvatinib (E7080)] | 123 ± 14
N#Cc1c(O)c2c(-c3ccc(-c4ccccc4O)cc3)csc2[nH]c1=O | 93.9 ± 14
